From PubChem BioAssay AID1159580 (chemical genetic matrix, 2015)
Where “and” joins values, the source holds several entries; their conditions need not be identical. Equal entries are not always repeated. In all, about 5,500 compounds went through this assay and about 2,000 (36%) were called active. Roughly 18% stayed inconclusive and do not appear here. Cut-off read from the data, not from the text of the source: active = normalized growth mostly below about 0.91 (no sharp cut-off); inconclusive = no clear call, values can overlap the other calls; inactive = mostly above about 0.92. The list shows a part of the results.

Assay: chemical genetic growth profiling, strain panel (AID 1159580);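 note: tested at 20 µM; growth read once vehicle control cultures reached saturation at 30 °C; 1 = growth at the plate median or of vehicle wells; lower values mean less growth of the strain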
Settings: S. cerevisiae deletion strains, growth OD

Measured: normalized growth

COc1cc2c3cc1Oc1cc(ccc1O)C[C@@H]1c4c(cc(OC)c(O)c4Oc4ccc(cc4)C[C@@H]3N(C)CC2)CC[N+]1(C)C
inactive: locus YAL021C, strain ccr4, stronger effect = lower value 1 | locus YAL026C, strain drs2, stronger effect = lower value 0.976 | locus YAL030W, strain snc1, stronger effect = lower value 1.01 | locus YBL061C, strain skt5, stronger effect = lower value 1 | locus YBR009C, strain hhf1, stronger effect = lower value 0.943 | locus YBR021W, strain FUR4, stronger effect = lower value 0.998 | locus YBR023C, strain chs3, stronger effect = lower value 0.997 | locus YBR171W, strain sec66, stronger effect = lower value 1.01 | locus YBR229C, strain ROT2, stronger effect = lower value 1 | locus YBR231C, strain swc5, stronger effect = lower value 1.02 | locus YBR279W, strain paf1, stronger effect = lower value 0.991 | locus YCL011C, strain gbp2, stronger effect = lower value 0.954 | locus YCL016C, strain dcc1, stronger effect = lower value 0.939 | locus YCL029C, strain bik1, stronger effect = lower value 0.999 | locus YCL069W, strain vba3, stronger effect = lower value 0.998 | locus YCR088W, strain abp1, stronger effect = lower value 0.997 | locus YDL005C, strain med2, stronger effect = lower value 1 | locus YDL035C, strain GPR1, stronger effect = lower value 1 | locus YDL040C, strain nat1, stronger effect = lower value 1.01 | locus YDL074C, strain BRE1, stronger effect = lower value 1.02 | locus YDL101C, strain DUN1, stronger effect = lower value 1.02 | locus YDL185W, strain tfp1, stronger effect = lower value 1.01 | locus YDL192W, strain arf1, stronger effect = lower value 0.998 | locus YDR001C, strain nth1, stronger effect = lower value 0.972 | locus YDR069C, strain doa4, stronger effect = lower value 1.02 | locus YDR101C, strain arx1, stronger effect = lower value 1 | locus YDR137W, strain rgp1, stronger effect = lower value 1 | locus YDR159W, strain sac3, stronger effect = lower value 0.927 | locus YDR162C, strain NBP2, stronger effect = lower value 1.03 | locus YDR195W, strain ref2 1.01 | locus YDR297W, strain sur2, stronger effect = lower value 1 | locus YDR318W, strain mcm21, stronger effect = lower value 0.994 | locus YDR334W, strain swr1, stronger effect = lower value 0.979 | locus YDR335W, strain msn5, stronger effect = lower value 0.995 | locus YDR388W, stronger effect = lower value 1 | locus YDR392W, strain spt3, stronger effect = lower value 0.769 | locus YDR502C, strain sam2, stronger effect = lower value 1 | locus YEL003W, strain gim4, stronger effect = lower value 1 | locus YEL037C, strain rad23, stronger effect = lower value 0.999 | locus YEL061C, strain CIN8 (second series), stronger effect = lower value 0.967 | locus YEL061C, strain CIN8, stronger effect = lower value 1.01 | locus YER015W, strain faa2, stronger effect = lower value 0.996 | locus YER016W, strain bim1, stronger effect = lower value 0.988 | locus YER110C, stronger effect = lower value 1.01 | locus YER111C, strain swi4, stronger effect = lower value 0.994 | locus YER155C, strain BEM2 (second series), stronger effect = lower value 1.05 | locus YER155C, strain BEM2, stronger effect = lower value 1.02 | locus YER167W, strain BCK2, stronger effect = lower value 1.01 | locus YFR010W, strain ubp6, stronger effect = lower value 0.989 | locus YGL078C, strain dbp3, stronger effect = lower value 0.993 | locus YGL086W, strain mad1, stronger effect = lower value 1.03 | locus YGL167C, strain pmr1, stronger effect = lower value 1 | locus YGL173C, strain kem1, stronger effect = lower value 1 | locus YGL227W, strain vid30, stronger effect = lower value 0.981 | locus YGL240W, strain doc1, stronger effect = lower value 1.02 | locus YGL248W, strain PDE1, stronger effect = lower value 1.02 | locus YGL253W, strain hxk2, stronger effect = lower value 0.978 | locus YGR135W, strain pre9, stronger effect = lower value 0.989 | locus YGR252W, strain gcn5, stronger effect = lower value 0.947 | locus YHR013C, strain ard1, stronger effect = lower value 0.943 | locus YHR027C, strain rpn1, stronger effect = lower value 0.988 | locus YHR030C, strain SLT2, stronger effect = lower value 1 and 0.98 | locus YHR079C, strain IRE1 (second series), stronger effect = lower value 1.01 | locus YHR079C, strain IRE1, stronger effect = lower value 0.981 | locus YHR094C, strain hxt1, stronger effect = lower value 0.996 | locus YHR129C, strain ARP1, stronger effect = lower value 1.02 | locus YHR142W, strain chs7, stronger effect = lower value 1 | locus YHR200W, strain rpn10, stronger effect = lower value 0.993 | locus YIL066C, strain RNR3, stronger effect = lower value 1.01 | locus YIL073C, strain SPO22, stronger effect = lower value 1.07 | locus YIL125W, strain kgd1, stronger effect = lower value 1.01 | locus YIR030C, strain dcg1, stronger effect = lower value 0.997 | locus YJL092W, strain hpr5, stronger effect = lower value 0.988 | locus YJL095W, strain BCK1 (second series), stronger effect = lower value 1 | locus YJL095W, strain BCK1, stronger effect = lower value 1.06 and 0.983 | locus YJL115W, strain asf1, stronger effect = lower value 0.983 | locus YJL129C, strain trk1, stronger effect = lower value 1 | locus YJL134W, strain LCB3, stronger effect = lower value 1.01 | locus YJL154C, strain vps35, stronger effect = lower value 0.992 | locus YJL164C, strain tpk1, stronger effect = lower value 0.957 | locus YJL166W, strain qcr8, stronger effect = lower value 1.04 | locus YJL168C, strain set2, stronger effect = lower value 1.01 | locus YJL187C, strain SWE1 (second series), stronger effect = lower value 1.04 | locus YJL187C, strain SWE1, stronger effect = lower value 1.01 | locus YJR043C, strain POL32, stronger effect = lower value 0.991 | locus YJR066W, strain TOR1, stronger effect = lower value 0.969 | locus YJR075W, strain HOC1, stronger effect = lower value 1.03
